Holding throughout (assay): protein domain microarray probed with biotinylated miRNA; Domain array: 20 mM Tris-HCl pH 7.4, 200 mM KCl, 0.2 mM EDTA, 0.05% NP40, 2 ug/ul heparin, overnight 4 C. ORF array: PBS pH 7.0 with RNase inhibitor, 100 ng RNA; high values mean tight binding
Holding throughout (settings): ssRNA

For experiment [1], the target named is T1, U1SNRNPBP (Homo sapiens, UniProt Q16560).
T1 sequence: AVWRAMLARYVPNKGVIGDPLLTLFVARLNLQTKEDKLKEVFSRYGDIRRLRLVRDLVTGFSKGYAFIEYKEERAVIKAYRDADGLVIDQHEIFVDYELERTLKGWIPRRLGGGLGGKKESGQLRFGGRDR

Experiment [2] concerns the target T2, RBM47 (Homo sapiens, UniProt A0AV96).
T2 sequence: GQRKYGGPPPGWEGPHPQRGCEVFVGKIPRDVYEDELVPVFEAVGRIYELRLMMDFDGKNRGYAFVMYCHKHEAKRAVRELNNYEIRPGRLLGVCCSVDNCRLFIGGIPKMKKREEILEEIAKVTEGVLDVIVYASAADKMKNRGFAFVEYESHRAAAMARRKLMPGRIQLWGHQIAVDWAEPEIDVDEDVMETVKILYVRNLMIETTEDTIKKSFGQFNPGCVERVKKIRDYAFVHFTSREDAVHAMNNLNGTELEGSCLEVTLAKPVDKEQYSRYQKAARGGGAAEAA

The target in experiment [3] is T3, KHSRP(1-4) (Homo sapiens, UniProt Q92945).
T3 sequence: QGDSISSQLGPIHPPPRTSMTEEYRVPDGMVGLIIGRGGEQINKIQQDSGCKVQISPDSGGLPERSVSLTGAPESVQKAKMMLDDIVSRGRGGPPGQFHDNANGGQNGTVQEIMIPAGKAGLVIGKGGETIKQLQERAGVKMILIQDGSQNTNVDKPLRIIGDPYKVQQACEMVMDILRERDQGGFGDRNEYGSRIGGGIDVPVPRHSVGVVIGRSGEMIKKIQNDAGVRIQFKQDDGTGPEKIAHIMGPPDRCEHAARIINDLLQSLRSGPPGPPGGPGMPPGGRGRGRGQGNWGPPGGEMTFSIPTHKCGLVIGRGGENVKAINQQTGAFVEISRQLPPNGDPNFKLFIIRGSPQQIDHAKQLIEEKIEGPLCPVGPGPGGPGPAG

Experiment [4] has as its target T4, RBMS2 (Homo sapiens, UniProt Q15434).
T4 sequence: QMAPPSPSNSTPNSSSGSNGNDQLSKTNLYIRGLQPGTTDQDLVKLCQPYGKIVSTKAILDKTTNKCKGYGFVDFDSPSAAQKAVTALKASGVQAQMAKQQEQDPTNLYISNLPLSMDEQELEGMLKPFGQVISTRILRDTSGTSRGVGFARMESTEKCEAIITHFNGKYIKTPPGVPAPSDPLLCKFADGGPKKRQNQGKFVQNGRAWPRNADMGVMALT

The target of experiment [5] is STAU1(1) (Homo sapiens, UniProt O95793).
The target of experiment [6] is T5, STRBP(1) (Homo sapiens, UniProt Q96SI9).
T5 sequence: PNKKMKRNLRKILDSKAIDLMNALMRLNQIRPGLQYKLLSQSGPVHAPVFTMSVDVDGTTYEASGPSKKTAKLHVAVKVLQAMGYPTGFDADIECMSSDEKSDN

Experiment [7] addresses RALY (Homo sapiens, UniProt Q9UKM9).
Experiment [8] concerns the target RBM25 (Homo sapiens, UniProt P49756).
The target in experiment [9] is T6, RBM21 (Homo sapiens, UniProt Q9H6E5).
T6 sequence: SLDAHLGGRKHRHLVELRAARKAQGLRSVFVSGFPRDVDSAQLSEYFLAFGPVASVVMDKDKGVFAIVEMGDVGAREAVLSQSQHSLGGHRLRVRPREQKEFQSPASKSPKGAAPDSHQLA

Experiment [10] has as its target T7, SART3 (Homo sapiens, UniProt Q15020).
T7 sequence: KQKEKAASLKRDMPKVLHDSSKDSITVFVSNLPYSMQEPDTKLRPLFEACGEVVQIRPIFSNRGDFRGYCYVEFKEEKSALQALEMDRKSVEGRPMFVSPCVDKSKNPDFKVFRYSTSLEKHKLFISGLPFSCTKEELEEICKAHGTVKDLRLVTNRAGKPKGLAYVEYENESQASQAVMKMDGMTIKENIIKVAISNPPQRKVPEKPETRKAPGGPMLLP

Our source for the binding signal values is publication PMC11574364.

Chain of STAU1(1) (O95793 52-182): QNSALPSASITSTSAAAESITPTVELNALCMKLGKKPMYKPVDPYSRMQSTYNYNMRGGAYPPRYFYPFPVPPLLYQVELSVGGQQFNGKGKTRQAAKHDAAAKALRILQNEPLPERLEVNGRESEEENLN
Chain of RALY (Q9UKM9 1-115): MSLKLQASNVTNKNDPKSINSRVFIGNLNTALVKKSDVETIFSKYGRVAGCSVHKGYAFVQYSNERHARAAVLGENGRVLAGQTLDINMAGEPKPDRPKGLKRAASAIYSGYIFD
Chain of RBM25 (P49756 67-185): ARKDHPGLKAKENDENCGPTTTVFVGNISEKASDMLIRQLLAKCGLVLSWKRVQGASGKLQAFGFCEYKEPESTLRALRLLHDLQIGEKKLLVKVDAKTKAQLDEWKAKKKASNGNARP

As for AGAGGUAGUAGGUUGCAUAGUU, the binding signal in experiment [1] turned out to be 63.6 ± 1.29 fluorescence intensity; in [2] it was 29.82 ± 0.276 fluorescence intensity; in experiment [3], 951 ± 76.8 fluorescence intensity; in experiment [4], 79.9 ± 6.82 fluorescence intensity; in experiment [5], 25.68 ± 0.0778 fluorescence intensity; in [6], 34.2 ± 1.84 fluorescence intensity. In addition, the binding signal stood at 1628 ± 11.4 fluorescence intensity in [7], 39.5 ± 3.96 fluorescence intensity in [8], 34.33 ± 0.0778 fluorescence intensity in experiment [9] and 36.8 ± 2.71 fluorescence intensity in experiment [10].
With UGAGGUAGUAGGUUGUGUGGUU, the binding signal is 130 ± 6.12 fluorescence intensity in [1]; 53 ± 7.04 fluorescence intensity in experiment [2]; 992.47 ± 0.686 fluorescence intensity in experiment [3]; 95.1 ± 1.34 fluorescence intensity in experiment [4]; 69.7 ± 6.19 fluorescence intensity in experiment [5]; 125 ± 14.3 fluorescence intensity in experiment [6]. The binding signal in [7] was 1730 ± 54.9 fluorescence intensity; in experiment [8], 98.3 ± 20.9 fluorescence intensity; in experiment [9], 63.5 ± 6.73 fluorescence intensity; in [10], 113 ± 30.2 fluorescence intensity.
Turning to UGAGGUAGUAGGUUGUAUGGUU, the binding signal was found to be 99.4 ± 1.25 fluorescence intensity in [1]; 41.2 ± 0.636 fluorescence intensity in experiment [2]; 786 ± 28.3 fluorescence intensity in experiment [3]; 91.7 ± 4.18 fluorescence intensity in [4]; 44.5 ± 1.05 fluorescence intensity in experiment [5]; 62.8 ± 0.686 fluorescence intensity in experiment [6]. Besides, the binding signal in experiment [7] was found to be 1750 ± 31.6 fluorescence intensity; in experiment [8], 63.1 ± 0.806 fluorescence intensity; in experiment [9] it was 53.6 ± 2.81 fluorescence intensity; in [10] it was 51.5 ± 2.31 fluorescence intensity.
Turning to CAGUGCAAUGAUGAAAGGGCAU, the binding signal in [1] was determined as 46.4 ± 1.24 fluorescence intensity; in experiment [2], 26.2 ± 2.96 fluorescence intensity; in experiment [3] it was 675 ± 8.46 fluorescence intensity; in experiment [4], 39 ± 3.47 fluorescence intensity; in experiment [6] it was 37.99 ± 0.283 fluorescence intensity; in experiment [7], 332 ± 5.22 fluorescence intensity. For the same sequence, the binding signal in experiment [8] is 36 ± 0.488 fluorescence intensity; in experiment [9], 38.1 ± 3.22 fluorescence intensity; in experiment [10], 29.6 ± 6.57 fluorescence intensity.
On to UAGCUUAUCAGACUGAUGUUGA, for which the binding signal in [3] was 192 ± 3.5 fluorescence intensity; in experiment [7], 591 ± 33.9 fluorescence intensity.
Turning to UGAGGUAGUAGGUUGUAUAGUU, the binding signal in [3] came to 419 ± 11.8 fluorescence intensity; in experiment [4], 24.7 ± 2.59 fluorescence intensity; in [7], 789 ± 24.3 fluorescence intensity.
